Mcl1-Bid inh – Mcl-1/Bid binding inhibitors, primary screen, biochemical, TR-FRET, 1536-well; Induced myeloid leukemia cell differentiation protein Mcl-1 (Homo sapiens), Q07820; hit rate 0.97% among 220,000; AID 1021, 2008; TR-FRET Mcl-1/Bid-Dy647 peptide binding; inhibition, % at 21.7 µM;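 active means compounds that cut the binding signal by more than half at the single screening dose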;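 further: His-tagged Mcl-1 with europium anti-His antibody binding Bid BH3 peptide; 0% = Mcl-1 plus peptide wells and 100% = peptide-only wells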
Target sequence (Q07820 whole entry, looked up): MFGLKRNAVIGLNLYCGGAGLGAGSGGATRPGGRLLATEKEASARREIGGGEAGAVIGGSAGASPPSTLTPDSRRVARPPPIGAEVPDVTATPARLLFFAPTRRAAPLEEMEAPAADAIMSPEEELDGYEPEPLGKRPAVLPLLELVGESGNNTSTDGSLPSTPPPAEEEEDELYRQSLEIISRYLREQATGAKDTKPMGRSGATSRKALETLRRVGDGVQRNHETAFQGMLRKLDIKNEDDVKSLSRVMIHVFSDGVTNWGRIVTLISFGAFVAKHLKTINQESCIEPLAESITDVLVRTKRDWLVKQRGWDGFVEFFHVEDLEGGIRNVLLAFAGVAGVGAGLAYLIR
MCL1-BIM inh – inhibitors of MCL1 binding to BIM-BH3, primary screen, biochemical, fluorescence polarization; inhibition, % at 10.9 µM; GST-MCL1 / FITC-Bim-BH3 fluorescence polarization; Induced myeloid leukemia cell differentiation protein Mcl-1 (Homo sapiens), Q07820; hit rate 0.68% among 320,000;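 active means inhibition above the mean inhibition of all tested compounds plus 3 SD, set per campaign, cut at about 40% in these data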;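 further: 0% = DMSO wells and 100% = unlabeled Bim-BH3 peptide control; higher means more loss of mP so more displacement of Bim peptide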
Bim-Mcl-1 – inhibitors of Bim peptide binding to Mcl-1, primary screen, biochemical, bead-based flow cytometry, multiplex; Induced myeloid leukemia cell differentiation protein Mcl-1 (Homo sapiens), Q07820; Bim peptide-Mcl-1 binding; inhibition, % at 10 µM; hit rate 0.1% among 190,000; AID 1009, 2008; in the data active means inhibition above about 40%;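 further: 0% = no compound tracer wells and 100% = peptide blocker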
GLD-1 TGE inh – GLD-1/TGE RNA complex disruptors, primary screen, biochemical, fluorescence polarization. Female germline-specific tumor suppressor gld-1 (Caenorhabditis elegans), Q17339. purified GLD-1 + fluorescein TGE RNA. inhibition, % at 5.96 µM. hit rate 0.44% among 320,000;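 active means percent inhibition above a per-plate cutoff, the plate mean of test compounds plus 3 SD, cut at about 30% in these data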;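 further: 0% = DMSO wells with GLD-1 and probe and 100% = wells lacking GLD-1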
Bcl-xL primary – inhibitors of human Bcl-xL, primary screen, biochemical, fluorescence polarization, HTS; GST-Bcl-xL / FITC-Bim BH3 peptide fluorescence polarization; inhibition, % at 10.9 µM; hit rate 0.7% among 320,000; Bcl-2-like protein 1 (Homo sapiens), Q07817;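 active means inhibition above the mean of all tested compounds plus 3 SD, cutoff set per campaign, cut at about 30% in these data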;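 further: 0% = DMSO wells and 100% = unlabeled Bim-BH3 peptide competitor; inhibitors lower millipolarization by displacing the labeled peptide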
Target sequence (Q07817 whole entry, looked up): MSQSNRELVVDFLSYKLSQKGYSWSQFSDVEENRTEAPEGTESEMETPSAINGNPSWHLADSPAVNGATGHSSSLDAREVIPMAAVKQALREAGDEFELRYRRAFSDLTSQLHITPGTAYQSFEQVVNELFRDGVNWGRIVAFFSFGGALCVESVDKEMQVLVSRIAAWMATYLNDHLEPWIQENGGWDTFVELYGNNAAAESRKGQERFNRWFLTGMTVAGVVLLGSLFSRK
Mcl1-Noxa inh – Mcl-1/Noxa binding inhibitors, primary screen, biochemical, TR-FRET, 1536-well | inhibition, % at 21.7 µM | hit rate 1.5% among 220,000 | TR-FRET Mcl-1/Noxa peptide binding, 2 h | Induced myeloid leukemia cell differentiation protein Mcl-1 (Homo sapiens), Q07820;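 active means compounds that cut the protein-peptide binding signal by more than 50% relative to plate controls in a single-dose test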;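 further: His-tagged Mcl-1 with rhodamine Noxa BH3 peptide and terbium anti-His antibody; 0% = Mcl-1 plus Noxa peptide wells and 100% = peptide-only wells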
* = called active by the depositor; ! = repeats disagree. Most compounds without a hit are left out; they make up all but 2.3% or so of the library.

For O=C(O)c1cccc(N/N=C/C2=C(Cl)c3cc(Cl)ccc3SC2)c1 the results were Mcl1-Bid inh 88.6*, Bim-Mcl-1 4.0 and Mcl1-Noxa inh 103.5*.
For O=C(NC(=S)NCCC1=CCCCC1)c1ccccc1Br the results were Mcl1-Bid inh -53.4, MCL1-BIM inh 34.4, Bim-Mcl-1 -5.0, GLD-1 TGE inh 3.5, Bcl-xL primary 16.5 and Mcl1-Noxa inh 68.4*.
Screening N#C/C(=C\c1cccnc1)C(=O)Nc1ccc(C(=O)O)cc1 returned Mcl1-Bid inh -36.3, MCL1-BIM inh 2.6, Bim-Mcl-1 -1.0, GLD-1 TGE inh 4.0, Bcl-xL primary 3.7 and Mcl1-Noxa inh 14.6.
`CC(=O)NS(=O)(=O)c1ccc(NC(=O)CSc2ccccc2)cc1` gave Mcl1-Bid inh 2.0, MCL1-BIM inh 2.9, GLD-1 TGE inh -1.2, Bcl-xL primary 2.8 and Mcl1-Noxa inh 8.8.
Screening COc1ccc(C(=O)NCc2ccc3c(c2)cc(C)n3C)cc1 returned Mcl1-Bid inh -28.7, MCL1-BIM inh 4.4, Bim-Mcl-1 0.0, GLD-1 TGE inh 0.2, Bcl-xL primary 3.9 and Mcl1-Noxa inh 9.3.
Screening CCCCNC(=O)c1ccc(Cn2c(=S)[nH]c3c([nH]c4ccc(OC)cc43)c2=O)cc1 returned Mcl1-Bid inh -22.7, MCL1-BIM inh 0.8, Bim-Mcl-1 -14.0, GLD-1 TGE inh 8.6, Bcl-xL primary -2.0 and Mcl1-Noxa inh 44.5.
`Cc1ccc(Cl)cc1NC(=O)COC(=O)c1ccc(COc2ccc3c(C)cc(=O)oc3c2)cc1` gave Mcl1-Bid inh 57.1*, MCL1-BIM inh -16.7, Bim-Mcl-1 -2.0, GLD-1 TGE inh 0.7, Bcl-xL primary -9.3 and Mcl1-Noxa inh -0.8.
For CC(NC(N)=O)C(=O)Nc1ccc(Cl)c(S(=O)(=O)Nc2ccc(Br)cc2)c1 (stereo unspecified) the results were Mcl1-Bid inh -4.4, MCL1-BIM inh -1.5, Bim-Mcl-1 -1.0, GLD-1 TGE inh -2.3, Bcl-xL primary 1.2 and Mcl1-Noxa inh 56.9*.
For Cc1ccc(C)c(NC(=O)CSc2nnc(-c3ccco3)o2)c1 the results were Mcl1-Bid inh 2.0, MCL1-BIM inh -2.0, Bim-Mcl-1 0.0, GLD-1 TGE inh -0.8, Bcl-xL primary 7.4 and Mcl1-Noxa inh 1.8.
For Cc1cc(/C=N/NC(=O)c2cccs2)c(C)n1-c1ccccc1 the results were Mcl1-Bid inh 87.3*, MCL1-BIM inh -2.0, Bim-Mcl-1 -136.0, GLD-1 TGE inh 5.0, Bcl-xL primary -2.0 and Mcl1-Noxa inh 8.1.
Screening COc1ccc(CNC(=O)CC2C(=O)NCCN2C2Cc3ccccc3C2)cc1 (stereo unspecified) returned MCL1-BIM inh -1.9, GLD-1 TGE inh 7.8 and Bcl-xL primary -0.9.
`C#Cc1ccc([C@@H]2C=C(C(=O)N3CCN(Cc4ccc5c(c4)OCO5)CC3)O[C@H](OCCCCO)C2)cc1` gave Mcl1-Bid inh 83.8*, MCL1-BIM inh 1.9, Bim-Mcl-1 0.0, GLD-1 TGE inh 4.2, Bcl-xL primary 1.4 and Mcl1-Noxa inh -0.6.
For O=C(NCC1CCCO1)c1ccc(Cn2c(=S)[nH]c3ccccc3c2=O)cc1 (stereo unspecified) the results were Mcl1-Bid inh -27.1, MCL1-BIM inh -12.1, Bim-Mcl-1 -2.0, GLD-1 TGE inh 3.1, Bcl-xL primary -5.6 and Mcl1-Noxa inh 81.4*.
`CC(C)c1ccc(C(N)=S)cc1` gave Mcl1-Bid inh -30.6, MCL1-BIM inh 7.5, Bim-Mcl-1 0.0, GLD-1 TGE inh -1.3, Bcl-xL primary 12.5 and Mcl1-Noxa inh 67.6*.
Screening CCC(C)OC(=O)C1=C(C)NC2=C(C(=O)C(C(=O)OC)C(C)C2)C1c1ccc(N(C)C)cc1 (stereo unspecified) returned Mcl1-Bid inh -34.0, MCL1-BIM inh 1.6, Bim-Mcl-1 0.0, GLD-1 TGE inh 6.5, Bcl-xL primary 4.9 and Mcl1-Noxa inh 59.9*.
For CCOC(=O)c1c(C)oc2c1c(C(c1cccnc1)N1CCOCC1)c(O)c1ccccc12 (stereo unspecified) the results were Mcl1-Bid inh 69.2*, MCL1-BIM inh 9.7, Bim-Mcl-1 -5.0, GLD-1 TGE inh 0.9, Bcl-xL primary 5.7 and Mcl1-Noxa inh 101.3*.
For COC(=O)C1=C(O)/C(=C\c2ccc(CNS(=O)(=O)c3ccc(Cl)cc3)o2)N=C1C the results were Mcl1-Bid inh -25.7, MCL1-BIM inh 25.6, Bim-Mcl-1 -5.0, GLD-1 TGE inh 7.9, Bcl-xL primary 19.8 and Mcl1-Noxa inh 30.9.
`O=C(c1cccs1)N1CCCC(c2ccccc2)C1` (stereo unspecified) gave Mcl1-Bid inh 2.5, MCL1-BIM inh -3.3, Bim-Mcl-1 -4.0, GLD-1 TGE inh 4.0, Bcl-xL primary 4.9 and Mcl1-Noxa inh -6.4.
Screening O=C(O)CSc1c2c(nc3cc(C(=O)N4CCOCC4)ccc13)CCCC2 returned Mcl1-Bid inh 32.0, MCL1-BIM inh 36.2, Bim-Mcl-1 4.0, GLD-1 TGE inh 18.2, Bcl-xL primary 37.1* and Mcl1-Noxa inh 17.3.
`C=CCn1c(N2CCCCCC2)nc2c1c(=O)n(C)c(=O)n2C` gave Mcl1-Bid inh 41.2, MCL1-BIM inh 5.6, Bim-Mcl-1 0.0, GLD-1 TGE inh 7.9, Bcl-xL primary 4.9 and Mcl1-Noxa inh 97.7*.
Screening c1ccc(COc2ccc(-c3sc(Nc4ccccc4)n[n+]3-c3ccccc3)cc2)cc1 returned MCL1-BIM inh -3.7, GLD-1 TGE inh 4.2 and Bcl-xL primary -3.4.
CCN(CC)S(=O)(=O)c1cccc(C(=O)Oc2cccnc2)c1 was read as Mcl1-Bid inh -15.7, MCL1-BIM inh 8.0, Bim-Mcl-1 0.0, GLD-1 TGE inh 3.8, Bcl-xL primary 4.8 and Mcl1-Noxa inh 5.1.
Screening C=C(C)CC(NCCc1ccccc1)c1ccco1 (stereo unspecified) returned Mcl1-Bid inh -29.2, Bim-Mcl-1 -3.0 and Mcl1-Noxa inh 23.8.
For O=C(NC(=S)Nc1ccc2c(c1)C(=O)c1ccccc1C2=O)c1ccc(F)cc1 the results were Mcl1-Bid inh 41.6, MCL1-BIM inh 8.9, Bim-Mcl-1 -2.0, GLD-1 TGE inh 7.5, Bcl-xL primary 6.1 and Mcl1-Noxa inh 51.1*.
Screening O=c1c(-c2ccco2)[n+]([O-])c2ccccc2n1OCc1ccccc1 returned Mcl1-Bid inh -11.8, MCL1-BIM inh 15.9, Bim-Mcl-1 2.0, GLD-1 TGE inh 37.6*, Bcl-xL primary 30.5* and Mcl1-Noxa inh 25.6.
